This is an account of results in ChEMBL document CHEMBL4513216, “Probing the Open Global Health Chemical Diversity Library for Multistage-Active Starting Points for Next-Generation Antimalarials” (ACS Infect Dis, 2020).

Structures are written as SMILES. Screen size: about 69,000 compounds; about 8,600 (12%) showed an effect of 50% or more. The sample as a whole holds a higher share of strong results than the screen did.

In this test the test system is Plasmodium berghei. The test can be described thus: Screen against P. berghei liver stage (PbLuc), transformed with Luciferase, at 10uM. Format: functional, HepG2. Conditions: tested at 10 uM.
For the molecule `CN(Cc1ccc(C#N)cc1)C(=O)c1ccn(C)c(=O)c1`, the INHIBITION turned out to be 33.4%.

On to `Cc1cc(CNc2cc(-c3ccoc3C)nn2CCO)c(C)o1`, for which the INHIBITION was determined as 43.7%.

In the case of `CCOc1ccc(CN2CCOCC2c2[nH]ncc2C)cc1CO` (stereo not drawn), the INHIBITION is 29.65%.

As to `O=C(c1csc(-c2ccco2)n1)N1CCOc2ncccc21`, the INHIBITION is recorded as -178%.

As for `CCCNC(=O)c1cc2c(s1)CCN2c1ncccn1`, the INHIBITION was 4.98%.

As for `CCc1cc(CNC(=O)NCC(c2ccco2)N2CCCC2)[nH]n1` (stereo not drawn), the INHIBITION was 36.6%.

Take `O=C(CCc1ccccc1)N1CCC(N2CCNC2=O)CC1`: the INHIBITION turned out to be 2.61%.

Take `O=C(NCC1CC1)c1cc2c(s1)CCN2c1ncccn1`: the INHIBITION is recorded as 75.6%.

For `CCc1c(C)sc2ncnc(N3C[C@H](O)[C@@H](N4CCCC4)C3)c12`, the INHIBITION was 48.5%.

As for `CSCCC(=O)N1CCc2c(ncnc2N2CCOCC2)C1`, the INHIBITION is -103%.

As for `OC1(CN2CCCC2)CCCN(Cc2ccc(F)cc2Cl)C1` (stereo not drawn), the INHIBITION was 13.7%.

In the case of `Fc1cccc(-n2nc(C3CC3)nc2CCn2cnnn2)c1`, the INHIBITION came to 24.8%.

Take `Cc1ccc(NC(=O)NCCc2ccncc2C)c(N(C)C)n1`: the INHIBITION is -0.554%.

`N#Cc1ccc(OCC(O)CN2CCN(c3nccs3)CC2)cc1` (stereo not drawn): the INHIBITION is 87.6%.

Regarding `CCOc1ncccc1C(=O)NC1CCCN(c2ncccn2)C1` (stereo not drawn), the INHIBITION is listed as -39.7%.

For the molecule `CC(C)C(=O)N1CCCC(c2cc(C(F)F)n3ncnc3n2)C1` (stereo not drawn), the INHIBITION is listed as 39.8%.

Regarding `Cc1ccc(CN2Cc3c(C(=O)N4CCCC4)nn(C)c3C2)s1`, the INHIBITION was -30.6%.

For the molecule `Cn1cnc(S(=O)(=O)N2CCCC2c2ccnc3nccn23)c1` (stereo not drawn), the INHIBITION was 23.84%.

Turning to `CC(C)CCN1C(=O)C2(NC(=O)c3ccccc3O2)c2ccccc21` (stereo not drawn), the INHIBITION was determined as 55.1%.

Regarding `Cc1nn(C)c(N(C)C)c1CNCc1ccnc(N2CCCC2)c1`, the INHIBITION is -44.3%.

For the molecule `Cn1nc(CN2CCCC2)c2c1CN(C(=O)c1cnccn1)CC2`, the INHIBITION was 43.4%.

Take `Cc1ccc(CNC(C)c2ccc(N3CCN(C)CC3)c(F)c2)o1` (stereo not drawn): the INHIBITION came to -11%.

In the case of `Cc1ccc(C2(O)CCN(C(=O)Cn3cc(C)c(=O)[nH]c3=O)CC2)nc1`, the INHIBITION worked out at 30.9%.

Consider `COc1cc(N2CC3(CCN(S(C)(=O)=O)C3)C2)ncn1`, for which the INHIBITION is -21.7%.

As for `CCCc1noc(-c2ccc(-n3ncc(C(=O)O)c3C)nc2)n1`, the INHIBITION was 7.92%.

Consider `Cc1cc(C(=O)NC(COCC(C)C)c2ccco2)no1` (stereo not drawn), for which the INHIBITION is 11.9%.

As to `CC(C)C1=NOC2(CCN(S(C)(=O)=O)CC2)C1`, the INHIBITION is -35.4%.

As for `Cc1cnn(CC2CCCN2CCCS(C)(=O)=O)c1` (stereo not drawn), the INHIBITION came out at 13.3%.

On to `O=C1NCCN1C1CCN(CC(O)c2ccccc2F)CC1` (stereo not drawn), for which the INHIBITION was found to be 0.45%.

As to `CCc1ccc(C(C)NC(=O)c2ccc(CS(C)(=O)=O)o2)cc1` (stereo not drawn), the INHIBITION is listed as 50.8%.

Consider `Cc1cc(OCC(=O)N2CCCC(c3nc(C)c(C)s3)C2)no1` (stereo not drawn), for which the INHIBITION is reported as 0.914%.

Take `O=C(NCCC1COc2ccccc2O1)c1ccc(N2CC(O)C2)nc1` (stereo not drawn): the INHIBITION is on record as 59.5%.

Turning to `N#CC(NC(=O)CC(F)(F)F)c1ccsc1` (stereo not drawn), the INHIBITION is given as -3.68%.

With `c1ccc(CN2CCCC(CNc3ncnc4c3CCNCC4)C2)cc1` (stereo not drawn), the INHIBITION was 45%.

Consider `CCn1nc(C)c2nc(C(C)C)nc(NCCc3ccc(O)cc3)c21`, for which the INHIBITION turned out to be 68.1%.

With `CCC[C@H]1CN(Cc2ccc(N(C)C)nc2)C[C@@H]1NS(=O)(=O)CC`, the INHIBITION was 46.6%.

`Cc1nn(C)cc1CN(C)C(=O)c1ccncc1`: the INHIBITION worked out at 69.9%.

As to `COc1c(C(=O)NCc2cnn(C)c2C)nnn1Cc1ccccc1`, the INHIBITION is on record as 40.8%.

Regarding `Cc1nc(C2CCCN2CCC(=O)N2CCc3ccccc32)no1` (stereo not drawn), the INHIBITION is on record as 5.03%.

For `CCN(CC)C(=O)Nc1cccc(Oc2ccccn2)c1`, the INHIBITION is 20%.

With `CC(CCN(C)C)NC(=O)N1CCSC(C)(C)C1` (stereo not drawn), the INHIBITION came to 60.3%.

Turning to `CN1CCC(NC(=O)c2cc(Cl)cc(Br)c2O)C1=O` (stereo not drawn), the INHIBITION was 24.4%.

For the molecule `O=C(NCC1CC1)[C@@H]1CC[C@@H]2[C@@H](CCN2Cc2ccc(F)c(F)c2)O1`, the INHIBITION is recorded as 32.2%.

`CCOC(=O)N1CCC(OC)c2ccccc2N(C)C(=O)C1` (stereo not drawn): the INHIBITION came out at 46.4%.

For `O=C(NCCc1cccs1)[C@]12COC[C@H]1CN(C1CCOCC1)C2`, the INHIBITION turned out to be 61.1%.

Turning to `CC(=O)c1c(C)nn(S(=O)(=O)c2ccc(C)cc2)c1C`, the INHIBITION worked out at -15.5%.

Consider `O=C(C1CCCCC1)N1CCC2(CCCN2CC2CC2)CC1`, for which the INHIBITION was 50.7%.

On to `CCOC(=O)N[C@H]1C[C@@H](C(=O)NCCc2cccc(Cl)c2)N(C)C1`, for which the INHIBITION is 55%.

On to `CCN1CCCC(CNC(=O)C2(c3cc(C)cc(C)c3)CCC2)C1` (stereo not drawn), for which the INHIBITION worked out at 51.1%.

For `Cn1cc(N2CC[C@@H]3CN(Cc4ccncc4)C[C@H]3C2=O)cn1`, the INHIBITION came to 58.4%.

Turning to `Cc1ccc(C(=O)N2CCCC(n3cccn3)C2)cc1S(C)(=O)=O` (stereo not drawn), the INHIBITION was 23.95%.

Consider `CC(C)N1CCCC(CNC(=O)c2ccnc(-n3ccnc3)c2)C1` (stereo not drawn), for which the INHIBITION is -33%.

`CC(C)c1cc(NC(=O)CN2CCCC2Cn2cccn2)on1` (stereo not drawn): the INHIBITION turned out to be 19.5%.

For the molecule `Fc1cccnc1Oc1cc(F)c(CN2CCCC2)c(F)c1`, the INHIBITION is given as 9.84%.

As to `O=C(NCc1ccccn1)[C@@H]1COC[C@H]2CN(C3CCC3)C[C@H]21`, the INHIBITION stood at 26.4%.

On to `O=S1(=O)NC(C2CCN(Cc3ccncc3)CC2)Nc2ccccc21` (stereo not drawn), for which the INHIBITION worked out at 1.5%.

In the case of `COc1ccc(C[C@H]2CN(C(=O)c3ccn(C)n3)CC[C@H]2OC)cc1`, the INHIBITION came to -7.28%.

For the molecule `CCC1CN(C)c2ccccc2CN1CCn1cncn1` (stereo not drawn), the INHIBITION was found to be 40.6%.

Take `Cc1cc(C)n(C2CCCN(C(=O)c3cn4cccnc4n3)C2)n1` (stereo not drawn): the INHIBITION is reported as 31.9%.

In the case of `Cc1ccc(S(=O)(=O)N2C[C@@H]3C[C@@H](NC(=O)C(C)(C)C)[C@@H]3C2)cc1`, the INHIBITION was 44.9%.

`O=C(NCC(=O)N1CCCCC1)c1sccc1C1CC1`: the INHIBITION is reported as 17.2%.

`CN(Cc1ccsc1)C(=O)COC(=O)c1cc(Cl)c[nH]1`: the INHIBITION turned out to be 14.8%.

As to `Cc1nc(C2CCN(C[C@H](C)CO)CC2)cc(N2CCOCC2)n1`, the INHIBITION stood at 60.3%.

`O=C(c1ccc(C2CCCN2C(=O)c2cscn2)s1)N1CCSCC1` (stereo not drawn): the INHIBITION was found to be -30.6%.

`CCn1c(C)cc(C(=O)N2CCC(Nc3ccc(C)nn3)CC2)c1C`: the INHIBITION was found to be 32.9%.

On to `Cc1nn(C)c(C)c1CCC(=O)N1CCCC(n2cncn2)C1` (stereo not drawn), for which the INHIBITION was found to be 27.6%.

With `O=C1COC2(CCN(Cc3ccoc3)CC2)CN1`, the INHIBITION is listed as -0.813%.

For the molecule `Cc1cc(C)c(NC(=O)Nc2cnn(CC(O)CN(C)C)c2)c(C)c1` (stereo not drawn), the INHIBITION is given as 35.4%.
